# Experimental data as given in paper PMC7862700, “An all-to-all approach to the identification of sequence-specific readers for epigenetic DNA modifications on cytosine”.
# Columns and labels:
# Assay in all cases: DAPPL (digital affinity profiling via proximity ligation, sequencing); 10 mM Tris-HCl pH 7.5, 50 mM NaCl, 1 mM DTT, 4% glycerol, room temperature, 30 min; GST-TFs on glutathione beads, 16-mer random dsDNA library, 0.1% formaldehyde crosslink after washing; high values mean tight binding
# Settings in all cases: protein: recombinant; tags: N-terminal GST; dsDNA, one strand shown
# FLI1 = biological target: T1, FLI1 (Homo sapiens, UniProt Q01543 1-452)
# T1 sequence: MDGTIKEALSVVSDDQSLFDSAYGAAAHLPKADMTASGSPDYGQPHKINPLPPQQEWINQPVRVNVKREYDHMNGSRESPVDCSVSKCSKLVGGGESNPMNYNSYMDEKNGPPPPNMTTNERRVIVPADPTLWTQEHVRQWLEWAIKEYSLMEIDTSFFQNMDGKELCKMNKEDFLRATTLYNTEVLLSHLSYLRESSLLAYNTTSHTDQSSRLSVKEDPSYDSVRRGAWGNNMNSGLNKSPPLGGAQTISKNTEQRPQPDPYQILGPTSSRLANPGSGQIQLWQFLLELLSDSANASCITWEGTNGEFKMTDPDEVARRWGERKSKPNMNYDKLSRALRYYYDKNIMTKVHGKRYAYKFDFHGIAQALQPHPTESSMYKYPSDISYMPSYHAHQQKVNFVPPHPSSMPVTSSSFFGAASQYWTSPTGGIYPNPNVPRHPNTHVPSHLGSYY
# Outline: (§1)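 Each value of binding signal is a hexamer's read frequency for a factor divided by the same hexamer's frequency in the tag-only sample. Barcoded, bead-captured GST fusions of human transcription factors made in yeast were pooled with that sample and incubated with 200 nmole of a random double-stranded 16-mer DNA library in Tris/NaCl/DTT/glycerol buffer at room temperature for 30 min. Washing, 0.1% formaldehyde crosslinking, proximity ligation, PCR and Illumina NextSeq500 sequencing followed.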
# ELK1 = biological target: T2, ELK1 (Homo sapiens, UniProt P19419 1-428)
# T2 sequence: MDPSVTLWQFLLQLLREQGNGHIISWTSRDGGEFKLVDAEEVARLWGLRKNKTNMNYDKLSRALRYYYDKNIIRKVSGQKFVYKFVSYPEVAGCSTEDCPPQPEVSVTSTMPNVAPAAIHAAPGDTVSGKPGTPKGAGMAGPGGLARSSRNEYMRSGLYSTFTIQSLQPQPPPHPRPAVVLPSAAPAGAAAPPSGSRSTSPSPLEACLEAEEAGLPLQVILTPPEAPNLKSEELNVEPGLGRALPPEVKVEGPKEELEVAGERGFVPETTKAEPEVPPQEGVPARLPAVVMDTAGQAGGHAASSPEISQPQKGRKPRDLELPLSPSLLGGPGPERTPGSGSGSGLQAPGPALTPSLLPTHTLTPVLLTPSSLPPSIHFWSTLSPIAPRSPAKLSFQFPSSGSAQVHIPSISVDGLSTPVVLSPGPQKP
# Outline: as §1
# GABPA = biological target: T3, GABPA (Homo sapiens, UniProt Q06546 1-454)
# T3 sequence: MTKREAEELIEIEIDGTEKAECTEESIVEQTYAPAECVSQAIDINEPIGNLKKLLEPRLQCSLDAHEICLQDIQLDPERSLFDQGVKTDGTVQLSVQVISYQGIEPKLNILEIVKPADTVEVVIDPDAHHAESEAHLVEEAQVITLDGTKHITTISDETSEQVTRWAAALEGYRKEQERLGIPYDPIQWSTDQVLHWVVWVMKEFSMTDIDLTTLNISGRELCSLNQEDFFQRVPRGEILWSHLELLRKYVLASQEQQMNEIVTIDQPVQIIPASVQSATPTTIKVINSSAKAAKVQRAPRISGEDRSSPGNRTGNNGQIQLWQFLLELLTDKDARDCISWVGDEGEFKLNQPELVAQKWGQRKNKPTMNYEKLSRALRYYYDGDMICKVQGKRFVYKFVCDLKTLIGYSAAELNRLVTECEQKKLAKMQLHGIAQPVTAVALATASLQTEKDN
# Outline: as §1
# ERG = biological target: T4, ERG (Homo sapiens, UniProt P11308 1-479)
# T4 sequence: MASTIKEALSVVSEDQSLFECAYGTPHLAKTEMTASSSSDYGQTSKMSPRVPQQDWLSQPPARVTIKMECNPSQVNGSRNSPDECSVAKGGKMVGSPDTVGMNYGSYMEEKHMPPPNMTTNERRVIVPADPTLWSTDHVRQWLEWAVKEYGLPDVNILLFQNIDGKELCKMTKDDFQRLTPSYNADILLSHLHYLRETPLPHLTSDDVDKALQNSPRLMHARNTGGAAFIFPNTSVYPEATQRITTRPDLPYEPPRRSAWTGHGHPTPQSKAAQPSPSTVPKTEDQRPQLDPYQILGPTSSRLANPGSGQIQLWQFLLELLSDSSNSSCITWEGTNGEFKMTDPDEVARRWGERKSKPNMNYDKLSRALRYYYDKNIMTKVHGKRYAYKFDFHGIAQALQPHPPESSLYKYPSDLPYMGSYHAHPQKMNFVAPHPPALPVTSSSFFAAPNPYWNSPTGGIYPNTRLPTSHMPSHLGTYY
# Outline: as §1
# ELF1 = ELF1 (Homo sapiens, UniProt P32519 1-619)
# Outline: as §1
# EHF = biological target: T5, EHF (Homo sapiens, UniProt Q9NZC4 1-300)
# T5 sequence: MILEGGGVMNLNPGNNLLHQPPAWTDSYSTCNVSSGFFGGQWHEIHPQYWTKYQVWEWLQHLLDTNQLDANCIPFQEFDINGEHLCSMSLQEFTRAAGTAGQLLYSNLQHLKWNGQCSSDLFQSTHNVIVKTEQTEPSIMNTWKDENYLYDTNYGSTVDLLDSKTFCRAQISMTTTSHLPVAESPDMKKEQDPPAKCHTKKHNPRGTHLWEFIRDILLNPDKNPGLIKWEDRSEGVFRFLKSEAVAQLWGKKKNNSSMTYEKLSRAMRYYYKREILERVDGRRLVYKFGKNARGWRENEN
# Outline: as §1
# SPI1 = SPI1 (Homo sapiens, UniProt P17947 1-270)
# Outline: as §1
# SPIB = SPIB (Homo sapiens, UniProt Q01892 1-262)
# Outline: as §1
# ELK3 = biological target: T6, ELK3 (Homo sapiens, UniProt P41970 1-407)
# T6 sequence: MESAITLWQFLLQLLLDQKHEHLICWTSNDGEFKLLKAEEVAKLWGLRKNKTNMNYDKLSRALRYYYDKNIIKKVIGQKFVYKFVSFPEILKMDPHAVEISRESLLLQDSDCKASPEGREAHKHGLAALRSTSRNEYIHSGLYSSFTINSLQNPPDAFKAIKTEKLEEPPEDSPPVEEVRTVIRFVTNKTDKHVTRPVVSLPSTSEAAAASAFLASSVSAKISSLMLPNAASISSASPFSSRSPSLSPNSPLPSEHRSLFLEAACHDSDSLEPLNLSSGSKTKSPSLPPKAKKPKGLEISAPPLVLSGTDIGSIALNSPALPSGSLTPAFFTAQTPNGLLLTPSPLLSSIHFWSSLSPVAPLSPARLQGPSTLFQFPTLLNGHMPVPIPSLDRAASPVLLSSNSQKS
# Outline: as §1
# FEV = biological target: T7, FEV (Homo sapiens, UniProt Q99581 1-238)
# T7 sequence: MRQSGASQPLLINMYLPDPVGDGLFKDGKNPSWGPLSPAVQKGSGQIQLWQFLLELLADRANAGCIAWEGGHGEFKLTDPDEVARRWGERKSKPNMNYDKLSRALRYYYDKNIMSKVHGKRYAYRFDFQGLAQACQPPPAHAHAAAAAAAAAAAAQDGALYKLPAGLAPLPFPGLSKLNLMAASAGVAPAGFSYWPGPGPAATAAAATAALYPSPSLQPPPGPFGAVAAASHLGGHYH
# Outline: as §1
# ETV5 = ETV5 (Homo sapiens, UniProt P41161 1-510)
# Outline: as §1
# SPIC = biological target: T8, SPIC (Homo sapiens, UniProt Q8N5J4 1-248)
# T8 sequence: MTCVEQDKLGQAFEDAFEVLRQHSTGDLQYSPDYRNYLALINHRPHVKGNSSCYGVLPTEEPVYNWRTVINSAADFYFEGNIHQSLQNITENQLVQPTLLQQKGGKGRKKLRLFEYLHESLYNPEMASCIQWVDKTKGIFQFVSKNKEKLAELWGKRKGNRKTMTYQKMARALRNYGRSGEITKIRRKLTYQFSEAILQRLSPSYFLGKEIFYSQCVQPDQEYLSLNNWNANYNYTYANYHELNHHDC
# Outline: as §1
# ELF4 = ELF4 (Homo sapiens, UniProt Q99607 1-663)
# Outline: as §1
# ELK4 = biological target: T9, ELK4 (Homo sapiens, UniProt P28324-2 1-405)
# T9 sequence: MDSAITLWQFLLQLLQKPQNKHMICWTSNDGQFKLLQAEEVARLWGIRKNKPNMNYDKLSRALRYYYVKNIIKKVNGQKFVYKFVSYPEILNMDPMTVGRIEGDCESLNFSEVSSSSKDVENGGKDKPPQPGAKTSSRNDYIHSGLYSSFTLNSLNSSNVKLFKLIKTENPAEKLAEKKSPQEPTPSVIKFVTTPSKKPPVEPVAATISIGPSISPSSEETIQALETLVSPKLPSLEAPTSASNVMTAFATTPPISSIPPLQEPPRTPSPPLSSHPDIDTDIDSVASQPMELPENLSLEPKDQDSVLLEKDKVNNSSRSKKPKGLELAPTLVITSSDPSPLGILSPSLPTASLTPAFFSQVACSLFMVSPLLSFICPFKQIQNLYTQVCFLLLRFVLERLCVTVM
# Outline: as §1
# ETV2 = biological target: T10, ETV2 (Homo sapiens, UniProt O00321 1-342)
# T10 sequence: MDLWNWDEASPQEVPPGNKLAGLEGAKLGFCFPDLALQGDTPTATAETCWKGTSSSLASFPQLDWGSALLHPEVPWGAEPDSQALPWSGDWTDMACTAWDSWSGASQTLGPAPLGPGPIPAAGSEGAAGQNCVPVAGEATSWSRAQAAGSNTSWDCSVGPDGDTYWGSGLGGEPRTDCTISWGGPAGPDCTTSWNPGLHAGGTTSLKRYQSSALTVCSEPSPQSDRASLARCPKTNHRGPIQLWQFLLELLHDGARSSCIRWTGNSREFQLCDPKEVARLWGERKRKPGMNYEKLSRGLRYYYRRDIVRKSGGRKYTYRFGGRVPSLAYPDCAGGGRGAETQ
# Outline: as §1
# ELF3 = biological target: T11, ELF3 (Homo sapiens, UniProt P78545 1-371)
# T11 sequence: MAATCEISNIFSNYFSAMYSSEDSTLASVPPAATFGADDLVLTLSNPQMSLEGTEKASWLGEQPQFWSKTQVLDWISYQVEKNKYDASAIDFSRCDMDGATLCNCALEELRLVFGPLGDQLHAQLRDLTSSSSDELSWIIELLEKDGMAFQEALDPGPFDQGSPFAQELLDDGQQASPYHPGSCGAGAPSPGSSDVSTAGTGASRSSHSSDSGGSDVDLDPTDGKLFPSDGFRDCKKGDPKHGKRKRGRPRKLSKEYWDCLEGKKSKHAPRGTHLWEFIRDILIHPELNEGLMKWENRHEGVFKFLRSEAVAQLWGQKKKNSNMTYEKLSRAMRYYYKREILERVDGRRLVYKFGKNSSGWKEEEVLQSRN
# Outline: as §1
# ETV1 = ETV1 (Homo sapiens, UniProt P50549 1-477)
# Outline: as §1
# Sequence of SPIB (Q01892 whole entry): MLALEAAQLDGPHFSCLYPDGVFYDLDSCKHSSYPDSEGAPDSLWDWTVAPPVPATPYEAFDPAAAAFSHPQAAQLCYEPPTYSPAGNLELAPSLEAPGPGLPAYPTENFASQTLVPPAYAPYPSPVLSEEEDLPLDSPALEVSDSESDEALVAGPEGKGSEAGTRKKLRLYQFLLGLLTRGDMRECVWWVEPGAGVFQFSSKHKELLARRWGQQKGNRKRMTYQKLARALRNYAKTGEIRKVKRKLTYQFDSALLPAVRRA
# Sequence of ETV1 (P50549 whole entry): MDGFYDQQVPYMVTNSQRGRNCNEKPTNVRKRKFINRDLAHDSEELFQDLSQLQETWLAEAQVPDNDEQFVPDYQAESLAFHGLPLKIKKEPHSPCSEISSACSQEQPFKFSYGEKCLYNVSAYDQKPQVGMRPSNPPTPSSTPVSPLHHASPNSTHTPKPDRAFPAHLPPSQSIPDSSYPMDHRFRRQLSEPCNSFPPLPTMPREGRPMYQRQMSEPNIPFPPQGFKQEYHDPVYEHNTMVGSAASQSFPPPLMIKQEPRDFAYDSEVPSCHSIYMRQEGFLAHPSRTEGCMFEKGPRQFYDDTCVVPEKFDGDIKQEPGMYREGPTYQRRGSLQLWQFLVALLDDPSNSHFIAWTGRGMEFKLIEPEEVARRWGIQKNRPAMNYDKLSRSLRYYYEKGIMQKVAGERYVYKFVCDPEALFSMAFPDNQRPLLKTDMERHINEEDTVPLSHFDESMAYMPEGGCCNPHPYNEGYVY
# Sequence of ETV5 (P41161 whole entry): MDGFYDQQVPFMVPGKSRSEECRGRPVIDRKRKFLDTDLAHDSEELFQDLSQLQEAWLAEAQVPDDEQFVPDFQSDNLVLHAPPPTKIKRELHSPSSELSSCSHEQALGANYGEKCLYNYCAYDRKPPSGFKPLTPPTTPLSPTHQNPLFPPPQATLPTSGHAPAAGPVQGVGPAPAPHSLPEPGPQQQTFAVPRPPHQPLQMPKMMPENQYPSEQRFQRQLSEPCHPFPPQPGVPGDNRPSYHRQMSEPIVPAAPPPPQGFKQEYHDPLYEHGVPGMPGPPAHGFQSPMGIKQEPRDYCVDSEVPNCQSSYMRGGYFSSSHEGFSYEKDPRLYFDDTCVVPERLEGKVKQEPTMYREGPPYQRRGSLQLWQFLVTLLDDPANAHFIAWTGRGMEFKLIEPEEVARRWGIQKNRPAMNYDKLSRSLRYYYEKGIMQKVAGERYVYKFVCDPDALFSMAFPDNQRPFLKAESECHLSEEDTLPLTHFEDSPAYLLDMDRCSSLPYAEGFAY
# Sequence of ELF1 (P32519 whole entry): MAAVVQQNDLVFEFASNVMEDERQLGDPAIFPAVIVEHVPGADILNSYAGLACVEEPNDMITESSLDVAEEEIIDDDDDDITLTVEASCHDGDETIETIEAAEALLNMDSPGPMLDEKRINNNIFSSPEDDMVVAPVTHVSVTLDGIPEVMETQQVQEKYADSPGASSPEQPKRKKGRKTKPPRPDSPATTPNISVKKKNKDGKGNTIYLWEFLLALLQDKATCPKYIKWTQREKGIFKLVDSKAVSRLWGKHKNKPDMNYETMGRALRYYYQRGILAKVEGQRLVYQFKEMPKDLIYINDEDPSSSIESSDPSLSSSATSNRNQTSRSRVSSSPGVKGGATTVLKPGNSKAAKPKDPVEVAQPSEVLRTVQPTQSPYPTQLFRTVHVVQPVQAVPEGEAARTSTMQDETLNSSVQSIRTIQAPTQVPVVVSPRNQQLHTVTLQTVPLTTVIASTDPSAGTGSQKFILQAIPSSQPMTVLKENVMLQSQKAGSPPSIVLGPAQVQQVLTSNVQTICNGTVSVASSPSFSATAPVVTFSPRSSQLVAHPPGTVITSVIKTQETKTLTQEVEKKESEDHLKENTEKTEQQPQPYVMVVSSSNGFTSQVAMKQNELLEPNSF
# Sequence of ELF4 (Q99607 whole entry): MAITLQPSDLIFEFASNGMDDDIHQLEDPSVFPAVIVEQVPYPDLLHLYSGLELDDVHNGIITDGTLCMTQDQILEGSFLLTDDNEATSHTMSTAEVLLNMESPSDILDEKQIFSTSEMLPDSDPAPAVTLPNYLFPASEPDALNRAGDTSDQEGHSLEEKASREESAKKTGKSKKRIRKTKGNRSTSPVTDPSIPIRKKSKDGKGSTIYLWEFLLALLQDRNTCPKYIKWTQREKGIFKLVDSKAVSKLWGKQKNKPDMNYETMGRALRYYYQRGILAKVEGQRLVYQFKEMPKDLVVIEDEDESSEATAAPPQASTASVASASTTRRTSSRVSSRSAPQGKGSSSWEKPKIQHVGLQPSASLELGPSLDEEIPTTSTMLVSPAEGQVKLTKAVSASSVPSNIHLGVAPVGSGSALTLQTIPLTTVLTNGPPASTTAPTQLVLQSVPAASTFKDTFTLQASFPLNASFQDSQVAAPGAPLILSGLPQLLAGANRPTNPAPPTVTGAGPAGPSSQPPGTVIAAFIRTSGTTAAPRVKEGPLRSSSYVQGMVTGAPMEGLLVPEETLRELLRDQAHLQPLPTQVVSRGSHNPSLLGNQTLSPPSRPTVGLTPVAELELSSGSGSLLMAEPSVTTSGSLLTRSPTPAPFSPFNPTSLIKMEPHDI
Sequence,binding signal (FLI1),binding signal (ELK1),binding signal (GABPA),binding signal (ERG),binding signal (ELF1),binding signal (EHF),binding signal (SPI1),binding signal (SPIB),binding signal (ELK3),binding signal (FEV),binding signal (ETV5),binding signal (SPIC),binding signal (ELF4),binding signal (ELK4),binding signal (ETV2),binding signal (ELF3),binding signal (ETV1)
CACTGT,"1.12 fold enrichment (6-mer frequency, TF over GST control)","1.09 fold enrichment (6-mer frequency, TF over GST control)","1.17 fold enrichment (6-mer frequency, TF over GST control)","1.14 fold enrichment (6-mer frequency, TF over GST control)","1.16 fold enrichment (6-mer frequency, TF over GST control)","1.19 fold enrichment (6-mer frequency, TF over GST control)","1.11 fold enrichment (6-mer frequency, TF over GST control)","1.22 fold enrichment (6-mer frequency, TF over GST control)","1.03 fold enrichment (6-mer frequency, TF over GST control)","1.09 fold enrichment (6-mer frequency, TF over GST control)","1.1 fold enrichment (6-mer frequency, TF over GST control)","1.19 fold enrichment (6-mer frequency, TF over GST control)","1.15 fold enrichment (6-mer frequency, TF over GST control)","1.17 fold enrichment (6-mer frequency, TF over GST control)","1.25 fold enrichment (6-mer frequency, TF over GST control)","1.04 fold enrichment (6-mer frequency, TF over GST control)","1.11 fold enrichment (6-mer frequency, TF over GST control)"
GCCGAC,"1.19 fold enrichment (6-mer frequency, TF over GST control)","1.23 fold enrichment (6-mer frequency, TF over GST control)","1.21 fold enrichment (6-mer frequency, TF over GST control)","1.17 fold enrichment (6-mer frequency, TF over GST control)","1.1 fold enrichment (6-mer frequency, TF over GST control)","1.05 fold enrichment (6-mer frequency, TF over GST control)","1.05 fold enrichment (6-mer frequency, TF over GST control)","1.18 fold enrichment (6-mer frequency, TF over GST control)","1.15 fold enrichment (6-mer frequency, TF over GST control)","1.14 fold enrichment (6-mer frequency, TF over GST control)","1.02 fold enrichment (6-mer frequency, TF over GST control)","1.34 fold enrichment (6-mer frequency, TF over GST control)","1.08 fold enrichment (6-mer frequency, TF over GST control)","1.15 fold enrichment (6-mer frequency, TF over GST control)","1.15 fold enrichment (6-mer frequency, TF over GST control)","1 fold enrichment (6-mer frequency, TF over GST control)","1.04 fold enrichment (6-mer frequency, TF over GST control)"
